# FMDV inh – blocks foot and mouth disease virus | FMDV antiviral cell-based qHTS | Potency, µM (titrated, usually from 57.9 µM), for the others: at the highest dose activity change, negative = inhibition, most hits filed as inhibitors | 410,000 tested, 1.2% active; calls by dose curve; tested in HEK293T cells; further: read-out not given here; potency means the concentration at half of the fitted maximal effect; nearly all actives have a fitted effect of over 45% in size
# Vaccinia Venus – inhibitors of vaccinia virus (Venus reporter); Vaccinia virus Venus reporter expression, fluorescence; Potency, µM (series often up to 36.5 µM), for inactives: top-dose activity change, negative = inhibition, most hits filed as inhibitors; 330,000 tested, 0.46% active; calls by dose curve; tested in A549 cells; further: potency means the concentration at half of the fitted maximal effect; nearly all actives have a fitted effect of over 30% in size
# HCV inh – inhibitors of hepatitis C virus infection; 340,000 tested, 3.4% active; Huh7.5.1 HCVcc-Cre infection, luciferase reporter, 44 h; Potency, µM (titrated, usually from 41.8 µM), without a hit: at the highest dose activity change, negative = inhibition, usual class: inhibitors; active means well fitted inhibition curve with a large enough effect; inconclusive means small, poorly fitted or top-dose-only effect, or another doubt; inactive means no such curve, though single readings can be large or run the other way; further: potency means the concentration at half of the fitted maximal effect
#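 After 44 h co-culture of compound, cells and HCVcc-Cre (~0.5 moi), substrate is added for 15 min at room temperature and luciferase measured over 15 sec. Cells were seeded at 1,000/well and pre-cultured 4 h.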
# Vaccinia mCherry – inhibitors of vaccinia virus infection (mCherry reporter signal); AID 720579; 310,000 tested, 0.63% active; Vaccinia virus mCherry reporter infection, fluorescence; Potency, µM (series often up to 36.5 µM), for the others: top-dose activity change, negative = inhibition, hits mostly inhibitors; calls by dose curve; tested in A549 cells; further: potency means the concentration at half of the fitted maximal effect; nearly all actives have a fitted effect of over 35% in size
# HCMV inh – blocks human cytomegalovirus replication | HFF cells, HCMV-luciferase reporter, 72 h; active compounds read low | activity change, negative = inhibition, % at 57.5 µM | 410,000 tested, 4.5% active | AID 1259415; in the data active means activity change below about -60%; inconclusive means no clear call, values can overlap the other calls; inactive means above about -39%
#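 Compounds were evaluated in HFFs infected with an HCMV luciferase reporter virus (MOI 1 PFU/cell). Luciferase in lysates collected 72 h post infection served as the replication measure.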
# * hit, by the source's call; i = inactive; ? = inconclusive; nt = no result shown; + = active, no number; [ ] = remark or other dose. This is a sample that favours compounds with a hit; in the whole collection about 7.3% have one here. On the % scale 0 is the no-effect control and ±100 the full control effect.
SMILES,FMDV inh,Vaccinia Venus,HCV inh,Vaccinia mCherry,HCMV inh
COc1ccc(-n2c(C)cc(C(=O)COC(=O)Cc3n[nH]c(=O)c4ccccc34)c2C)cc1,28µM*,-16%,?,-1%,?
COc1cc2c(cc1NC(=S)Nc1cccc3ccccc13)oc1ccccc12,38%,-16%,2.5µM*,nt,26
COc1ccc(/C=N/NC(=O)Cc2cccs2)cc1,83%,nt,8%,nt,79
Cc1cccc(C)c1NC(=O)CN1CCN(C(=O)CN2C(=O)NC3(CCCCC3C)C2=O)CC1 (centres undefined),-13%,-15%,-30%,-3%,-32
Cc1ccc(-c2nc3scc(CCNS(=O)(=O)c4ccc(Oc5ccccc5)cc4)n3n2)cc1,-29%,-30%,nt,?,-20
Cn1c(O)c(/C=C2\C=Nc3ccc(Br)cc32)c(=O)n(C)c1=O,-11%,17%,11%,4%,152
CCCCNC(=O)C1(C)CCCCN1C(=O)c1ccc2ccccc2n1 (centres undefined),8%,-6%,nt,i,43
O=C(/C=C/c1cc[n+](CC(=O)c2ccc3cccc4c3c2CC4)cc1)c1ccc2cccc3c2c1CC3,-13%,6%,6.3µM*,5%,nt
Cc1ccccc1CC1SC(N)=NC1=O (centres undefined),-10%,-2%,5%,-14%,16
CCCOC(=O)c1ccc(Oc2c(-c3ccc(OCC)cc3O)n[nH]c2C)cc1,nt,?,?,-36%,-98*
CCCC(=O)Nc1nc(C)c(C(C)=O)s1,-1%,-4%,-3%,i,-18
CC(=O)N(C)c1ccc(NC(=S)Nc2ccccc2)cc1,38%,-13%,18%,-20%,-14
COc1ccc(CN2CCCC(n3cc(C(=O)N4CCCCC4)nn3)C2)c(OC)c1OC (centres undefined),?,-7%,nt,-6%,nt
CCOc1ccccc1N(CC(=O)Nc1ccccc1F)S(=O)(=O)c1ccccc1,4%,nt,?,nt,-104*
CC1CC(C)C(=NNC(N)=O)C(C(O)CC2CCC(=O)NC2=O)C1 (centres undefined),-11%,7.9µM*,10µM*,?,?
O=C(Nc1cccc(F)c1)N1CC[C@@]2(CCCN(S(=O)(=O)c3ccccc3)C2)C1,-8%,nt,nt,nt,nt
O=C(Nc1ccccc1)Nc1ccc(Cl)c(S(=O)(=O)N2CCOCC2)c1,?,-21%,?,i,-62*
CCOC(=O)C1(C)CCCCCN1C(=O)c1ccccc1F (centres undefined),-17%,0%,nt,20%,-23
CC(=O)[C@H]1CC[C@H]2[C@@H]3C=CC4=CC(=O)CC[C@@]4(C)[C@@H]3CC[C@]12C,?,?,0.56µM*,-13%,17
COc1cccc(CNC(=O)c2c(OC)cc(=O)n3c2CCN(C(=O)c2ccccc2Cl)CC3)c1,-8%,-8%,nt,i,nt
COc1cccc(-c2csc(N3CCN(C(=S)Nc4cccc(C)c4)CC3)n2)c1,-22%,-20%,?,-23%,-67*
CC(CN1CCOCC1)OC(=O)c1ccccc1Br (centres undefined),17%,-21%,12%,nt,49
O=C(Nc1nc(-c2cccnc2)cs1)c1cccc([N+](=O)[O-])c1,0%,-11%,?,-16%,?
CC(=O)c1cn(CCCOc2ccccc2)c2ccccc12,?,-26%,7.1µM*,i,-13
COc1ccc(CCNC(=O)C2CCN(S(=O)(=O)c3cccs3)CC2)cc1OC,-17%,5%,8%,-14%,-96*
SMILES,FMDV inh,Vaccinia Venus,HCV inh,Vaccinia mCherry,HCMV inh
O=C(NCCO)C(=O)Nc1c2c(nn1-c1ccc(F)cc1)CSC2,-10%,0%,nt,-6%,2
CC(=O)c1ccc(OCc2cc(C(=O)N(C)CCOc3ccc(C)cc3)no2)cc1,0%,nt,13µM*,nt,92
CC1(C)CC[C@]2(C(=O)O)C(O)C[C@@]3(C)C(=CCC4[C@@]5(C)CCC(O)C(C)(C)C5CC[C@@]43C)C2C1 (some centres undefined),-13%,0%,nt,i,nt
Cc1cc(N2CCOCC2)ccc1/C=C1\NC(=O)N(Cc2ccccc2)C1=O,-23%,nt,?,nt,9
COc1ccccc1NS(=O)(=O)c1cccc(NS(=O)(=O)c2cc(C(=O)O)ccc2OC)c1,-5%,-6%,6%,-13%,-102*
CCOC(=O)Cc1csc(NC(=O)/C=C/c2ccccc2Cl)n1,-36%,-23%,?,-2%,-12
CC(C)(C)c1ccc(C(=O)NNC(=S)NCc2ccco2)cc1,4%,-8%,18%,-18%,39
Cc1ccc(C(=O)C2CCN(C(=S)NCCCOC(C)C)CC2)cc1,10%,nt,?,nt,54
Cn1c(=O)c2c(nc(NCc3ccccc3)n2CCCc2ccccc2)n(C)c1=O,-23%,-18%,?,nt,-9
CCOC(=O)C1=CCN(S(=O)(=O)c2cccc(Cl)c2)C1c1ccc(Cl)c(Cl)c1 (centres undefined),nt,nt,nt,nt,-15
COc1ccc(N(C)S(=O)(=O)c2ccc3c(c2)n(C)c(=O)c(=O)n3C)cc1,-13%,-10%,nt,i,-1
COC(=O)c1cc2occc2n1Cc1nc(-c2cccc(Br)c2)oc1C,-18%,-9%,nt,-24%,6
COC(=O)c1c(C)oc2ccc(N(C(=O)c3ccncc3)S(=O)(=O)c3cc(C)ccc3C)cc12,-9%,-28%,nt,?,-65*
CC(=O)CCc1ccc(OCC(O)CNC2CCCc3ccccc32)cc1 (centres undefined),-9%,-15%,?,-16%,-73*
CN(C)S(=O)(=O)c1ccc(C(=O)Nc2ccnn2C2CCCCC2)cc1,28µM*,nt,-28%,nt,-8
COc1ccccc1OCC(=O)Nc1ccc(S(=O)(=O)N2CCCCCC2)cc1,nt,1%,1.6µM*,i,81
COCC(C)n1c(C)cc(C(=O)COc2ccc(S(=O)(=O)N3CCOCC3)cc2Cl)c1C (centres undefined),?,-13%,14µM*,-16%,40
CCCNC(=O)CN1C(=O)CSc2ccc(S(=O)(=O)N3CCC(C)CC3)cc21,-3%,5%,nt,-11%,-4
CCOC(=O)c1c(C)n(-c2ccccc2)c2ccc(OC(=O)c3ccccc3NC(=O)C(C)C)cc12,32µM*,-11%,nt,-9%,0
O=C(Cn1cnc2sc3c(c2c1=O)CCCC3)NCC(=O)Nc1ccc(F)cc1F,-4%,-9%,2%,i,2
COc1ccc(NS(=O)(=O)c2cc(NC(=O)C3CCCO3)ccc2N2CCCCC2)cc1 (centres undefined),76%,-9%,?,-16%,-64*
COc1cccc2c1nc(C)c1cc(C)oc12,12%,-23%,5.6µM*,-7%,34
O=C(CCS(=O)(=O)c1ccccc1)Nc1nc(-c2ccccn2)cs1,-24%,?,?,10µM*,-103*
COc1ccc(NC(C)=O)cc1NC(=O)c1cccn(Cc2ccccc2)c1=O,-16%,-8%,nt,-14%,1
N=c1c2ccccc2nc2n1CCCCCCCCCCC2,?,-9%[7.34 µM],13µM*,i[7.34 µM],?
Cc1cc(N2CCC(C)CC2)nc(NCc2ccccc2)n1,0%,nt,6.3µM*,nt,-85*
COc1ccccc1Cc1nc2ccccc2nc1SCC(=O)N(C)c1ccc(F)cc1,-3%,-4%,nt,i,-14
CCc1ccc(C(=O)c2cncc(Br)c2)cc1,-3%,-13%,9%,-12%,-69*
O=C(/C=C/NNC(=O)c1ccc(Cl)cc1)c1ccccc1,18%,-20%,8.9µM*,-7%,-16

# Screens: PubChem, National Center for Advancing Translational Sciences (NCATS)
